Measurements: PubChem BioAssay (NCATS)
Records with an inconclusive call do not appear. The source made the active and inactive calls. Calls follow the shape of the dose curve; as a rule, active = well fitted inhibition curve with a large enough effect; inconclusive = small, poorly fitted or top-dose-only effect; inactive = flat fitted curve, though single readings scatter.

The molecules below were run on CRL-7250 (assay: qHTS assay to identify novel small-molecules to repurpose for Merkel cell carcinoma treatment (AID 1296009; also: nearly all actives have a fitted effect of over 60% in size)). Details: MCC and control cell lines, CellTiter-Glo viability, 72 h; series mostly up to 92 µM; activity change, negative = cytotoxicity: at the top concentration.
Procedure, shortened: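 Luminescence from CellTiter-Glo, read 10 min after addition at room temperature, reported viability following a 72 hr, 37 degree celsius treatment with NPC or MIPE compounds in titration; values normalized to plate controls.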

Compound	outcome
CC1(O)CCC2C(C(=O)O)=COC(OC3OC(CO)C(O)C(O)C3OC(=O)/C=C/c3ccc(O)cc3)C21 (configuration not stated)	inactive [at 17.4 µM]
Clc1ccc2c(c1)C1=NCCN1c1c(-c3noc(C4CC4)n3)ncn1-2	inactive
CNC(=O)c1ccc2cc([C@@]3(O)CCn4cncc43)ccc2c1	inactive
CCOC(=O)c1sc(NC(=O)[C@H](C(C)C)n2c(=O)[nH]c3ccccc3c2=O)nc1C	inactive
COc1cc(CC(COC2OC(CO)C(O)C(O)C2O)c2cc(/C=C/CO)cc(OC)c2O)ccc1O (configuration not stated)	inactive [at 17.4 µM]
C=CC(C)(CC/C=C(\C)CC/C=C(\C)CC(O)/C=C(\C)C(=O)O)O[C@@H]1O[C@H](CO)[C@@H](O)[C@H](O)[C@H]1O[C@@H]1O[C@H](CO)[C@@H](O)[C@H](O)[C@H]1O (some centres not stated)	inactive [at 17.4 µM]
CC(C)C(CO)Nc1nc(Nc2ccc(C(=O)O)c(Cl)c2)c2ncn(C(C)C)c2n1 (configuration not stated)	inactive
CC1OC(OC2CCC3(C)C(CCC4(C)C3CC=C3C5CC(C)(C)CCC5(C(=O)OC5OC(CO)C(O)C(O)C5O)CCC34C(=O)O)C2(C)C)C(O)C(O)C1O (configuration not stated)	inactive [at 17.4 µM]
COC(=O)[C@@]1(O)C=CC[C@@H]2[C@@]3(C)C[C@@H](c4ccoc4)OC(=O)[C@H]3CC[C@]21C	inactive
CNC(C)C(=O)NC(C(=O)N1CCCC1C(=O)Nc1cccc2ncccc12)C(C)C (configuration not stated)	inactive
C=C1CCC2(OC1)OC1CC3C4CC=C5CC(O)CC(O[C@@H]6OC[C@@H](O)[C@H](O)[C@H]6O)C5(C)C4CCC3(C)C1(O)C2C (some centres not stated)	inactive [at 17.4 µM]
NCCCC[C@H](NC(=O)[C@@H]1Cc2ccccc2CN1C(=O)CCC(=O)c1ccccc1)C(=O)NCC(c1ccccc1)c1ccccc1	inactive
